PubChem BioAssay AID1851 (National Center for Advancing Translational Sciences (NCATS), 2009)
About 4,000 (25%) of roughly 16,000 compounds were called active. Inconclusive results (about 26%) are left out. The call rests on the fitted dose curve; in most records, active means well fitted curve in the direction sought with a large enough effect; inconclusive means small, poorly fitted or top-dose-only effect, or effect the other way; inactive means no such curve, though single readings can be large or run the other way. Not all results are given here.

biological target: Cytochrome P450 2C9 (Homo sapiens) (UniProt P11712); assay: Cytochrome panel assay with activity outcomes; settings: recombinant CYP, pro-luciferin dealkylation, luminescence, p450-cyp2c9; series mostly up to 57.1 µM
Sequence (P11712 whole entry, looked up): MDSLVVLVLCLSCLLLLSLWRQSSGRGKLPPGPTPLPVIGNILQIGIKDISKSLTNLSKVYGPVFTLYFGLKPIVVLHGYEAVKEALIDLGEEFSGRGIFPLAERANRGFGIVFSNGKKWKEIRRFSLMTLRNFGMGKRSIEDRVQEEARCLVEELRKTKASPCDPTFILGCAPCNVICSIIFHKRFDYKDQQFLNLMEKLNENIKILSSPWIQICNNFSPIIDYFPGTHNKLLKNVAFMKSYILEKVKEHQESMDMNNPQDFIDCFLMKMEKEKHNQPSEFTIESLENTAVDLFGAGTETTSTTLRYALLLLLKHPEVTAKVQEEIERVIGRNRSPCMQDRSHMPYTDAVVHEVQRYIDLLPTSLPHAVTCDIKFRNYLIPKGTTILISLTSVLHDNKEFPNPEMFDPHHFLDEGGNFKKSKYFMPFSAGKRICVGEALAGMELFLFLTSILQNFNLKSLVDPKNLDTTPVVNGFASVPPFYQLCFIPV
On the % scale 0 is the no-effect control and ±100 the full control effect.

Row | Structure (SMILES) | AC50 | activity, negative = inhibition
1 | Cc1noc(C)c1C(=O)N1CCC2(CC1)CN(c1ccccc1)C2 | inactive | –
2 | CCOC(=S)SCC(=O)O | – | 4.25% [at 11.4 µM] (inactive)
3 | CCOC(=O)N1CCN(C(=O)c2ccc3nc(SCc4ccc(F)cc4)n(C)c3c2)CC1 | 1.58 µM (active) | –
4 | COc1ccc2c(c1)nc(SCC(=O)c1ccc(Br)s1)n2C | 15.8 µM (active) | –
5 | CS(=O)(=O)N1CCC[C@@]2(CCN(Cc3nccs3)C2)C1 | inactive | –
6 | Cc1nn(C(C)C(=O)Nc2ccc(Cl)cn2)c(C)c1[N+](=O)[O-] (configuration not stated) | 14.1 µM (active) | –
7 | CCc1nnc(NC(=O)CCC(=O)N2CCN(c3ccccn3)CC2)s1 | inactive | –
8 | CC(=O)c1c(N=CN(C)C)nc(C)nc1-c1ccccc1 | inactive | –
9 | COc1ccccc1N1CCN(CCN(C(=O)C2CCCCC2)c2ccccn2)CC1 | inactive | –
10 | CNCCC=C1c2ccccc2CCc2ccccc21 | inactive | –
11 | CCCn1cnc2c1c(=O)n(CCCCC(C)=O)c(=O)n2C | inactive | –
12 | Cc1ccc(CSc2nnc(C(F)(F)F)n2Cc2ccc(F)cc2)cc1 | 4.47 µM (active) | –
13 | C[N+](C)(C)CCOC(N)=O | inactive | –
14 | CN(C)c1ncc2nc(CCc3ccccc3)c(=O)n(Cc3cccs3)c2n1 | 15.8 µM (active) | –
15 | N[C@@H]1[C@@H]2[C@@H]3C[C@H]4N(CC[C@@]14C(=O)C(=O)O)CC3=CCO[C@@H]2CC(=O)O | – | 5.63% [at 11.4 µM] (inactive)
16 | CNc1c2c(nn1C)CCCC2 | inactive | –
17 | Cc1ccccc1S(=O)(=O)O[C@@H]1NS(=O)(=O)c2ccccc21 | – | 20.8% [at 11.4 µM] (inactive)
18 | COc1cccc(Cn2c(=O)c(-c3cccs3)nc3cncnc32)c1 | 2.51 µM (active) | –
19 | NS(=O)(=O)c1ccc(NCc2ccccc2OCc2ccccc2F)cc1 | 3.98 µM (active) | –
20 | CC(=O)Nc1ccc(OC[C@@H](O)CNC(C)C)cc1 | inactive | –
21 | COc1ccc(C(=O)CCN(C)C)c2ccccc12 | 3.98 µM (active) | –
22 | Cn1cc(-c2nc3cncnc3n(Cc3ccccc3Cl)c2=O)c2ccccc21 | inactive | –
23 | Cc1ccnc(NS(=O)(=O)c2ccc(N=[N+]=[N-])cc2)n1 | – | -7.68% [at 11.4 µM] (inactive)
24 | CCOc1cccc(CNCCNC(=O)c2nonc2N)c1 | inactive | –
25 | CCOC(=O)C1=C[C@@]2(CC)CCCN3CCc4c(n1c1ccccc41)[C@H]32 | inactive | –
26 | C[C@@H](CCCCC(=O)Nc1ccc(C(F)(F)F)cc1)NCCc1cnc[nH]1 | 7.94 µM (active) | –

Row | Structure (SMILES) | AC50 | activity, negative = inhibition
27 | N#CCCn1c(=O)c(-c2cc(F)cc(F)c2)nc2cnc(N3CCOCC3)nc21 | inactive | –
28 | Cc1noc(C)c1C(=O)N1CCC2(CCCN(c3ccccc3)C2)CC1 | inactive | –
29 | c1ccc(CCSc2nccn2-c2ccccc2)cc1 | 15.8 µM (active) | –
30 | COc1cc(S(C)=O)ccc1-c1nc2ncccc2[nH]1 (configuration not stated) | inactive | –
31 | CO/N=C\[C@@H](NS(=O)(=O)c1ccc(C)cc1)[C@H](C)/C=C\CC(=O)OC | – | -27.4% [at 11.4 µM] (inactive)
32 | COc1ccc(C)cc1NC(=O)CN1CCN(S(=O)(=O)c2ccc(F)cc2)CC1 | 2.51 µM (active) | –
33 | CCOCC(=O)Nc1c(C(=O)Nc2ccccc2OC)oc2ccccc12 | inactive | –
34 | CCOC(=O)C1=C(O)/C(=C\c2ccc(OC)c(OC)c2)N=C1C | inactive | –
35 | COc1cccc(Cn2c(=O)c(-c3ccccc3)nc3cnc(N4CCNCC4)nc32)c1 | 12.6 µM (active) | –
36 | O=C(c1sc2ccccc2c1Cl)N(Cc1ccccc1)C1CCS(=O)(=O)C1 (configuration not stated) | 3.98 µM (active) | –
37 | Cn1c(=O)n(-c2cccc(Cl)c2)c(=O)c2c3c(sc21)COC(C)(C)C3 | 15.8 µM (active) | –
38 | COc1ccc(S(=O)(=O)N2CCN(CC(=O)Nc3cc(OC)cc(OC)c3)CC2)cc1 | inactive | –
39 | Cc1oc2c(C)c(O)ccc2c(=O)c1-c1ccc2ccccc2n1 | inactive | –
40 | O=C(NCCC1=CCCCC1)C1CCCN(c2nc3ccccc3o2)C1 (configuration not stated) | 3.55 µM (active) | –
41 | CCn1c(=O)c2c(O)cc(=O)oc2c2ccccc21 | inactive | –
42 | O=c1c(-c2ccc(Cl)cc2)nc2cnc(N3CCNCC3)nc2n1Cc1ccc(F)cc1 | 25.1 µM (active) | –
43 | O=c1cc(CF)[nH]c(=S)[nH]1 | – | 8.7% [at 11.4 µM] (inactive)
44 | Cc1cccc(N/C(=N\S(=O)(=O)c2ccccc2)C(F)(F)F)c1 | 2.51 µM (active) | –
45 | Cc1noc(C)c1C(=O)N1CCC2(CCCN(C(=O)Nc3cccc(F)c3)C2)CC1 | inactive | –
46 | COC(=O)c1ccc(C(NC(=O)c2ccco2)[C@]2(C)C[C@H]2C2CCCCC2)cc1 (some centres not stated) | 10 µM (active) | –
47 | Cc1nc2c(O)cccc2c(=O)[nH]1 | 3.98 µM (active) | –
48 | Cc1ccc(-c2c3c(nc4sc(C(N)=O)c(N)c24)CCC3)cc1 | 8.91 µM (active) | –
49 | CNC(=O)c1sc(-c2cccnc2)nc1C | inactive | –
50 | O=C(c1cc(C(F)(F)F)cc(C(F)(F)F)c1)N1CCC2(CC1)CN(Cc1ccccc1)C2 | inactive | –
51 | CCC(NC(=O)c1ccccc1NC(=O)c1ccco1)C(=O)NC1CCCCC1 (configuration not stated) | 7.08 µM (active) | –
52 | CN(C)CCCN1CC(C(=O)O)CC1=O (configuration not stated) | inactive | –

Row | Structure (SMILES) | AC50 | activity, negative = inhibition
53 | CCOC(=O)c1ccc(N)cc1 | inactive | –
54 | O=C(CSc1ccc(C(F)(F)F)cc1[N+](=O)[O-])Nc1ccccc1 | inactive | –
55 | COc1ccc(NC(=O)N2CC[C@@]3(CCCN(C(=O)c4cnccn4)C3)C2)cc1 | inactive | –
56 | COc1cccc(-c2nnc3n2N=C(C(C)(C)C)CS3)c1 | 17.8 µM (active) | –
57 | CN1/C(=C\C(=O)COC(=O)Cn2nnc(-c3ccccc3)n2)C(C)(C)c2ccccc21 | 3.98 µM (active) | –
58 | CO[C@@H]1COC(=O)C/C=C\[C@H](C)COC(=O)[C@H](Cc2ccccc2)NC(=O)C/C=C\[C@H]1C | – | -22.5% [at 11.4 µM] (inactive)
59 | CC(C)N1CCC(=NNC(=O)c2ccc(Br)o2)CC1 | inactive | –
60 | O=C(Nc1ccccc1)OCc1cc(-c2ccc(Cl)cc2)on1 | 2.82 µM (active) | –
61 | O=C1c2ccccc2-c2ccc(N(Cc3ccc(Br)cc3)Cc3ccc(Br)cc3)cc21 | – | -1.26% [at 11.4 µM] (inactive)
62 | O=C(c1ccco1)N1CCC2(CCN(Cc3ccncc3)CC2)CC1 | 7.94 µM (active) | –
63 | CCNc1ncc2nc(-c3cn(C)c4ccccc34)c(=O)n(Cc3cccs3)c2n1 | 20 µM (active) | –
64 | CC(Sc1nc(-c2ccccc2)cc(C(F)(F)F)n1)C(=O)N1CCCCC1 (configuration not stated) | 8.91 µM (active) | –
65 | O=C(Oc1oc(-c2ccco2)nc1C=Nc1ccc(Cl)cc1)c1ccco1 | inactive | –
66 | O=C(O)CCCCCn1c(SCC(=O)N2CCCC2)nc2ccsc2c1=O | inactive | –
67 | Cc1ccccc1C1C(C#N)=C2N=C(N)c3c(sc4c3CCCCC4)N2C2=C1C(=O)CC(C)(C)C2 (configuration not stated) | 3.55 µM (active) | –
68 | Cn1c2c(c(=O)n(C)c1=O)CN(CCN1CCNCC1)CN2 | inactive | –
69 | CC(C)N=c1cc2n(-c3ccc(Cl)cc3)c3ccccc3nc-2cc1Nc1ccc(Cl)cc1 | inactive | –
70 | COC(=O)CSc1cc(C(F)(F)F)nc(-c2ccccn2)n1 | inactive | –
71 | COc1ccccc1NC(=O)CN1CCN(CC(=O)Nc2ccc(OCc3ccccc3)cc2)CC1 | 2.24 µM (active) | –
72 | OC(COCC1COc2ccccc2O1)CN1CCc2ccccc2C1 (configuration not stated) | inactive | –
73 | O=C(/C=C/c1ccccc1)NC(NC(=S)Nc1ccc(Cl)cc1)C(Cl)(Cl)Cl (configuration not stated) | 0.562 µM (active) | –
74 | CN1CCN(c2nc3cc(C(F)(F)F)ccc3n3cccc23)CC1 | inactive | –
75 | Cc1c(C(=O)N/N=C/c2ccccc2)sc(=S)n1C | inactive | –
76 | COc1ccc(-c2nc3cnc(N4CCN(C)CC4)nc3n(C)c2=O)cc1 | inactive | –
77 | CNc1nc(-c2ccccc2CN(C)C)nc2ccccc12 | – | 4.11% [at 2.29 µM] (inactive)
78 | CO[C@]1(NC(=O)Cc2cccs2)C(=O)N2C(C(=O)O)=C(COC(N)=O)CS[C@H]21 | – | 1.75% [at 25.6 µM] (inactive)

Row | Structure (SMILES) | AC50 | activity, negative = inhibition
79 | Cc1ccc(C(=O)NNC(=O)CSc2nnc3c(n2)[nH]c2ccc(F)cc23)cc1 | 5.62 µM (active) | –
80 | CN(c1ccccc1)c1ccc(/C=c2\s/c(=C(/C#N)C(=O)C(C)(C)C)n(Cc3ccco3)c2=O)cc1 | 3.55 µM (active) | –
81 | CC1CCOC2(O1)C(=O)N(CN1CCN(c3ccccc3F)CC1)c1ccccc12 (configuration not stated) | inactive | –
82 | COc1cc2cc3c4cc(OC)c(OC)cc4cc[n+]3c(C)c2cc1OC | – | 13.1% [at 25.6 µM] (inactive)
83 | O=C(O)/C=C\C(=O)Nc1ccccn1 | – | 25.1% [at 11.4 µM] (inactive)
84 | Cc1nc(Cl)c(C#N)cc1-c1ccccc1 | 10 µM (active) | –
85 | O=S(=O)(c1ccccc1)N1CCC2(CC1)CN(C(c1ccccc1)c1ccccc1)C2 | 1 µM (active) | –
86 | NCCOB(c1ccccc1)c1ccccc1 | inactive | –
87 | COc1ccc(O[C@H]2C=C[C@@H](c3ccccc3)O[C@H]2COC(=O)CC/C(C)=N\O[C@@H](C)CN2CCCCc3nc(C)c(C)cc32)cc1 | – | -28.1% [at 11.4 µM] (inactive)
88 | COc1ccc(/C=C(/C#N)C(=O)Nc2cc(C)ccc2C)cc1C(=O)O | inactive | –
89 | CCC1(C)Cc2c(sc3nnn(CC(=O)Nc4cccc5ccccc45)c(=O)c23)CO1 (configuration not stated) | 7.94 µM (active) | –
90 | Nc1nonc1-n1nncc1-c1ccccc1 | inactive | –
91 | COC(=O)C(NC(=O)c1ccc(Cl)cc1)(Nc1nc(C)cs1)C(F)(F)F (configuration not stated) | 8.91 µM (active) | –
92 | Cc1ccc(-n2ncc(N(C)C)c(Cl)c2=O)cc1 | inactive | –
93 | O=C(N/N=C/c1c[nH]c2ccccc12)c1ccn(Cc2ccc(Cl)cc2Cl)n1 | 1.26 µM (active) | –
94 | C[N@+]1(CCC(=O)c2ccccc2)CC[C@H]2CC[C@H](C2)C1 | – | 8.55% [at 11.4 µM] (inactive)
95 | O=C1OCCC1Sc1nnnn1-c1ccccc1 (configuration not stated) | inactive | –
96 | COC(=O)c1sccc1-c1ccc(C(=O)Nc2cccnc2)o1 | 5.01 µM (active) | –
97 | COc1ccc(-n2c(=O)cnc3cnc(OC)nc32)cc1 | inactive | –
98 | COc1cc(OC)c2c(c1)C(=O)c1cc(OC)cc(OC)c1C2=O | inactive | –
99 | O=C(O)C1=CC(=C(c2ccc(O)c(C(=O)O)c2)c2ccc(O)c(C(=O)O)c2)C=CC1=O | 15.8 µM (active) | –
100 | CC(C)CN1CC[C@@]2(CCCN(C(=O)c3cnccn3)C2)C1 | inactive | –
101 | N[C@H](C(=O)O)[C@@H]1C[C@@H]1C(=O)O | inactive | –
102 | Cc1cc(CNC(=O)[C@H]2C[C@@H]2[C@H](NP(=O)(c2ccccc2)c2ccccc2)c2ccccc2)nn1C | inactive | –
